Screen size: about 69,000 compounds; about 8,600 (12%) showed an effect of 50% or more. The list comes from a sample in which strong results are over-represented; it also holds similar structures and randomly drawn compounds.

In the assay the test system is Plasmodium berghei. In words: Screen against P. berghei liver stage (PbLuc), transformed with Luciferase, at 10uM. To be noted: tested at 10 uM. It is filed as functional, HepG2.
For the molecule `O=C(c1cscn1)N1CCN2C[C@H](OCc3cccnc3)C[C@H]2C1`, the INHIBITION was 33%.
Next, `COCCNC(=O)[C@H]1C[C@@H]2CCN(c3nncs3)C[C@H]2O1`: 18.5%; `COCCN1CCOCC12CCN(C(=O)Cc1cccs1)CC2`: 24.9%; `CN1CCN(Cc2cn3c(n2)CN(C(=O)c2cccn2C)CC3)CC1`: 54.7%.
Next, `CSc1ncccc1C(=O)NCCC(O)c1ccco1` (stereo not given): 53.2%; `Cc1noc([C@@]23CCO[C@@H]2CCN(C(=O)c2cc(C)[nH]c2C)C3)n1`: 24.9%.
Next, `CCC[C@@H]1CN(C(=O)c2ccccc2-c2ccccc2)C[C@H]1N(C)C`: 31.7%.
Consider `Cc1ccc(CN2C[C@H](N(C)Cc3cncnc3)[C@H]3OCCC[C@H]32)o1`, for which the INHIBITION is given as -3.77%.
The value for `CC[C@@H](C)[C@@H](N)C(=O)Nc1cccc(-c2cnc(N(C)CCO)nc2)c1` was 8.53%; that for `NC(=O)[C@@H]1CN2CCN(C(=O)C3CC3)C[C@@H]2[C@H]1c1ccccc1` was 16.9%; that for `CCN(Cc1ccc2c(c1)OCO2)C(=O)Cn1cccnc1=O` was 37.9%.
Next, `COC(CNC(=O)C1CCN(S(C)(=O)=O)CC1)c1ccc(C)s1` (stereo not given): 36.8%; `O=C(NC1CC1)C1=CC2(CCN(CC3CC3)CC2)c2ccccc21`: 37.1%.
Next, `CC(C)CN1CCC2(CCN(Cc3nccs3)CC2)C1=O`: 29%; `Cc1cc(S(=O)(=O)N2CC[C@@H](O)C2)c(Cl)cc1F`: -46.4%.
In the case of `O=C(CCC(=O)N1CCC(Oc2ncccc2Br)CC1)c1ccccc1`, the INHIBITION was 45%.
Next, `CCC(=O)Nc1cc(Br)cnc1OCC(F)(F)F`: 67.1%; `CC(O)(CNC(=O)c1cccnc1-n1cccn1)c1cccs1` (stereo not given): 35.4%.
Next, `COCc1cnc2n1CCN(C(=O)c1ocnc1C)C2C` (stereo not given): 20.5%; `O=C(c1cnc2n1CCCC2)N1CCCC1`: 66.1%.
The value for `Cc1cccc(OCC2CCCN(C(=O)Cn3ccccc3=O)C2)c1` (stereo not given) was 13.6%.
As for `Cn1ccnc1CNC(=O)c1ccnc(C2CCNCC2)c1`, the INHIBITION is on record as -12.4%.
In the case of `CNCc1nc(-c2ccc3c(c2)OCO3)c[nH]1`, the INHIBITION is recorded as 8.4%.
The value for `Cc1nc(C(C)C)sc1C(=O)NCCn1nc2ccccn2c1=O` was -22.5%; that for `Cc1ncncc1C(=O)N1C[C@@H]2CC[C@H]1CN(C(=O)c1ccncc1)C2` was -19.2%.
The value for `COc1ccc(C(=O)NCCCn2ccnc2)c(OC)n1` was 26.6%.
With `CCN(Cc1cccnc1)C1CCN(c2ccccc2)C1=O` (stereo not given), the INHIBITION turned out to be -2.27%.
Next, `CN1CCN(c2cnn(Cc3ccc(S(C)(=O)=O)cc3)c(=O)c2)CC1`: 51.5%; `Cc1cc(C)n(CC2CN(Cc3cccc(C#N)c3)CCO2)n1` (stereo not given): -8.11%.
The value for `O=C(CCCN1CCOC1=O)Nc1cnn(-c2ccccc2Cl)c1` was 33.8%; that for `Cn1ccnc1CN(CCCO)C1CCCc2ccccc21` (stereo not given) was -26.8%.
The value for `O=C(c1ccnnc1)N1C[C@H](OCC2CC2)[C@H]2COC[C@H]21` was -2.25%; that for `OC(CN(Cc1ccccc1)Cc1ccccn1)c1cccs1` (stereo not given) was 55.9%.
For the molecule `COc1ccc(C(=O)N2C[C@@H](C)[C@@](C)(O)C2)cc1N1CCOCC1`, the INHIBITION is listed as -4.92%.
Next, `Cc1cc(C(F)(F)F)nn1C(C)C(=O)NN1CCOCC1` (stereo not given): -4.12%.
The value for `COCc1cncc2c1CCN(Cc1cccnc1)C2` was 24.8%; that for `Cc1ccnc(OC[C@@]23CCO[C@@H]2CCN(c2ncccn2)C3)n1` was 23.3%.
Next, `COc1ccc2nc(C)c(C(=O)NCCN3CCS(=O)(=O)CC3)cc2c1`: 46.9%.
As to `CCSc1cncc(NCc2ccc(N3CCNC(=O)C3)cc2)n1`, the INHIBITION stood at 82.2%.
Turning to `COCCNC(=O)c1cc(OC)c2ccoc2c1`, the INHIBITION is 27.7%.
The value for `Cc1csc(CN2C[C@@H]3CN(CC4CCOCC4)CCO[C@@H]3C2)n1` was 47.5%; that for `COc1cccc(CCC2CCCN(C(C)=O)C2)c1` (stereo not given) was -10.9%.
Regarding `COCC(=O)N1CCC2(CC1)CN(c1ccccn1)CCO2`, the INHIBITION was 62.5%.
Next, `O=C(O)[C@@H]1CCN(C(=O)c2cscn2)[C@@H]1c1ccc(F)cc1`: -35.5%; `CN(Cc1cccc(F)c1)C(=O)CN1CCCC(Cn2cncn2)C1` (stereo not given): 75.2%.
Next, `COc1ncccc1CN1C[C@@H]2COC[C@]2(COCC(=O)N(C)C)C1`: -3.52%; `CN(C(=O)c1ccc(S(=O)(=O)NC(C)(C)C)cc1)C1(C#N)CCC1`: 50.4%.
The value for `CCN1CC2(CC1=O)CN(Cc1cccs1)CCN(C(=O)C(C)C)C2` (stereo not given) was -9.76%; that for `CN(Cc1cccnc1)CC1CC12CCN(c1nncs1)CC2` (stereo not given) was 16.9%.
In the case of `Cc1ccc(C(=O)N2CC[C@@H](N(C)C)[C@@H]2Cc2cnn(C)c2)cn1`, the INHIBITION is on record as 15.9%.
Next, `Cc1ccc(-c2nc(CNCCn3cccn3)cs2)o1`: 10.8%.
For the molecule `O=S(=O)(Cc1cc(-c2ccccc2)no1)CC1CCCO1` (stereo not given), the INHIBITION turned out to be -73.1%.
On to `CN(C)CCN1Cc2ncn(C)c2C(COCC(=O)N(C)C)C1` (stereo not given), for which the INHIBITION turned out to be 50%.
The value for `c1ccc2c(N3CCCCC3Cn3cccn3)ncnc2c1` (stereo not given) was 11.575%.
The value for `Cc1c[nH]c(C2CN(Cc3ccccc3C(=O)O)CCO2)n1` (stereo not given) was 26.7%.

These data come from ChEMBL document CHEMBL4513216, “Probing the Open Global Health Chemical Diversity Library for Multistage-Active Starting Points for Next-Generation Antimalarials” (ACS Infect Dis, 2020).
